Measurements: PubChem BioAssay
The source made the active and inactive calls. Unless noted, the rule behind the calls is not given here.

Legend:
[1] = anti-His antibody binders, primary screen, artefact control for SMM control protein annotation, biochemical, small-molecule microarray, 635 nm fluorescence (AID 1128); settings: anti-His Alexa647 antibody binding, higher = more signal;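 note: score merges feature fluorescence with signal-to-noise for each printed compound spot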
[2] = test system: Human papillomavirus type 1a E7 protein (residues 1-88); assay: HPV1a E7 small-molecule binders, primary screen, biochemical, small-molecule microarray, residues 1-88, 635 nm (AID 1129); settings: small-molecule microarray binding, fluorescence 635 nm; higher = more signal
[3] = target: Focal adhesion kinase 1 (Homo sapiens) (UniProt Q05397); assay: small-molecule microarray binders of FAK, primary screen, biochemical, 635/667 nm fluorescence, BSA, DTT (AID 1130); settings: PTK2 binding, 635 nm fluorescence, higher = more signal;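 note: composite of spot emission at 667 nm and signal to noise over triplicate slides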
Chain of Focal adhesion kinase 1 (Homo sapiens) (Q05397 whole entry, looked up): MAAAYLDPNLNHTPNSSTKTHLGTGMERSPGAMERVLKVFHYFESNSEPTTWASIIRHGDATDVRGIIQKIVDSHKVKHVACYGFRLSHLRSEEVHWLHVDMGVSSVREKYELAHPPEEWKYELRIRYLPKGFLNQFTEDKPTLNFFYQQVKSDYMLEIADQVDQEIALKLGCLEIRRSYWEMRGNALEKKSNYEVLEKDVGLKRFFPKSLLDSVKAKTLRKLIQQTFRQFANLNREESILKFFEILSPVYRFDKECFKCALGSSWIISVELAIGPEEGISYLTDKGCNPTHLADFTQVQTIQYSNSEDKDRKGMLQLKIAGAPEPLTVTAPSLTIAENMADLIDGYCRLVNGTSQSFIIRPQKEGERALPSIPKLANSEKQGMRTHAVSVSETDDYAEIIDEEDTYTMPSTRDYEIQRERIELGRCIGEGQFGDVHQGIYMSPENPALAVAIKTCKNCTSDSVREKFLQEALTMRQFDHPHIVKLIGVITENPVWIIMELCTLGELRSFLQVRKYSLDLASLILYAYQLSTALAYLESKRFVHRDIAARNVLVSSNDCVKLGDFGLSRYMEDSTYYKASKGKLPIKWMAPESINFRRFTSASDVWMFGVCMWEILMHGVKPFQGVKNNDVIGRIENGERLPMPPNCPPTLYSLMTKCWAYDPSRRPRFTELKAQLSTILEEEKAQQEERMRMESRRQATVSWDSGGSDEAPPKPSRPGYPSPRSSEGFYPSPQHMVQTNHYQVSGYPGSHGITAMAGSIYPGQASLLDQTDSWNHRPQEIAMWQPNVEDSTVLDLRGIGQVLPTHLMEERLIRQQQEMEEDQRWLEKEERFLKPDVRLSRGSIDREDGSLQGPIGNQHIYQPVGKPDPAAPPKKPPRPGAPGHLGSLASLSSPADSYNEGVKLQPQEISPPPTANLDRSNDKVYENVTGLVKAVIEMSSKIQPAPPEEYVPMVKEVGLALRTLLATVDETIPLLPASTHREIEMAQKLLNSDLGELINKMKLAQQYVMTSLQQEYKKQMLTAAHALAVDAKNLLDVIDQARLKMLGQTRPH

[4] = test system: Fibrinogen (Alexa647-labelled); assay: fibrinogen binders on compound microarrays, profiling panel, artefact control for SMM control-protein annotation, biochemical, small-molecule microarray, 635/667 nm fluorescence (AID 1131); settings: fibrinogen-A647 binding fluorescence, higher = more signal;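 note: z-score merges 667 nm fluorescence with per-spot signal-to-noise over triplicate slides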
[5] = target: Follistatin (Homo sapiens) (UniProt P19883); assay: follistatin binders on small-molecule microarrays, primary screen, biochemical, small-molecule microarray, 635/667 nm fluorescence (AID 1132); settings: FST binding, 635 nm fluorescence, higher = more signal
Chain of Follistatin (Homo sapiens) (P19883 whole entry, looked up): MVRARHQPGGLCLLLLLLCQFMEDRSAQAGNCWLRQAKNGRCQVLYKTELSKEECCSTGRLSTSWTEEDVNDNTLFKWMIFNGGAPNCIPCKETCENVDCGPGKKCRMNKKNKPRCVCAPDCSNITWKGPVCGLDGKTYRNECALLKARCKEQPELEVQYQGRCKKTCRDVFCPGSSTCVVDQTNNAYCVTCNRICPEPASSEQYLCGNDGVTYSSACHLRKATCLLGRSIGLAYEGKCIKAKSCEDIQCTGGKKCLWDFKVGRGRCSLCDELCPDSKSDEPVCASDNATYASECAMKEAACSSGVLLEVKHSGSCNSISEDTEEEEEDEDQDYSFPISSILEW

[6] = target: Fibroblast growth factor 2 (Homo sapiens) (UniProt P09038); assay: FGF2 binders on small-molecule microarrays, primary screen, biochemical, small-molecule microarray, 635/667 nm fluorescence (AID 1133); settings: small-molecule microarray binding, FGF2, fluorescence 635/667; higher = more signal
Chain of Fibroblast growth factor 2 (Homo sapiens) (P09038 whole entry, looked up): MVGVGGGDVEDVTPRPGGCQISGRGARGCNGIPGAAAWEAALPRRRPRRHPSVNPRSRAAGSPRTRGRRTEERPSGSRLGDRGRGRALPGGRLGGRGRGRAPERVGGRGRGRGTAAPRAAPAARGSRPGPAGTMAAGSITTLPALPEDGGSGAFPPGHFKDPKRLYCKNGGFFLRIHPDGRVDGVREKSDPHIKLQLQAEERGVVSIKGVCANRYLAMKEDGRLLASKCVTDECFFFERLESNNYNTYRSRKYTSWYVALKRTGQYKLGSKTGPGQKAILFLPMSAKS

[7] = mitochondrial membrane potential change in A549 cells, profiling panel, cell-based, JC-1 fluorescence, basal, 24 h, 100 nL (AID 1138); settings: higher = more signal;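 note: A549 lung adenocarcinoma cells under basal conditions with no added stimulus; test concentration not given here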
[8] = test system: Lefty1; assay: Lefty1 binders on small-molecule microarrays, primary screen, biochemical, small-molecule microarray, 635/667 nm fluorescence (AID 1139); settings: small-molecule microarray binding, fluorescence 635/667; higher = more signal
[9] = test system: wheat germ agglutinin (Triticum aestivum), Alexa647-labelled; assay: wheat germ agglutinin binders on compound microarrays, profiling panel, artefact control for SMM control-protein annotation, biochemical, small-molecule microarray, 635/667 nm fluorescence (AID 1140); settings: WGA-A647 binding, 635 nm fluorescence, higher = more signal;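 note: score merges 667 nm feature emission with signal to noise over triplicate slides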
[10] = target: Luciferin 4-monooxygenase (Photinus pyralis) (UniProt P08659); assay: firefly luciferase enzyme inhibitors, primary screen, biochemical, luminescence, purified enzyme, 2006 set (AID 1141); settings: SteadyGlo luminescence, 30 min, higher = more signal, called active from +8 up or from −8 down;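 note: cell-free assay with purified firefly luciferase at 100 ng per well in PBS; test concentration not given here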
Chain of Luciferin 4-monooxygenase (Photinus pyralis) (P08659 whole entry, looked up): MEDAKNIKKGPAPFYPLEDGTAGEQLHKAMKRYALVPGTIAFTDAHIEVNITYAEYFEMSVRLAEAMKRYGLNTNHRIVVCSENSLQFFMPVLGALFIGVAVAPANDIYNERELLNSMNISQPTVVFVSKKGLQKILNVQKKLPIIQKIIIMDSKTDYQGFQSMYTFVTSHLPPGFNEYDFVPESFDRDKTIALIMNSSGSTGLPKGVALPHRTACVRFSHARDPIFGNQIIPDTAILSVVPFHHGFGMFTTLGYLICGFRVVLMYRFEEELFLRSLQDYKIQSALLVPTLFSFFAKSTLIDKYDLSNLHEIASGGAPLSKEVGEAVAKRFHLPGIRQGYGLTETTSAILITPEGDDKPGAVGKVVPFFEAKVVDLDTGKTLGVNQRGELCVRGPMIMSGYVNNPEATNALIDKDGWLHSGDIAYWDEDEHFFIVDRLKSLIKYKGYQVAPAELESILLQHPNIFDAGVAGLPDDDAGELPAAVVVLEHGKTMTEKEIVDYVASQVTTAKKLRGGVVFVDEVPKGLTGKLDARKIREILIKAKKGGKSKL

[11] = test system: Wnt5a (protein binding on small-molecule microarray); assay: Wnt5a binders on small-molecule microarray, primary screen, biophysical, 635/667 nm fluorescence (AID 1142); settings: 635 nm fluorescence, higher = more signal;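 note: fluorescence read at 667 nm with signal to noise per printed feature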
[12] = cell viability in Huh7 cells, primary screen, cytotoxicity control for HCV replication inhibitor project, CellTiter-Glo luminescence, basal, 48 h (AID 1143); settings: Huh7 HCV replicon, higher = more signal, called active from +8 up or from −8 down;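 note: Huh7 hepatoma cells carrying a hepatitis C replication reporter with no stimulus; test concentration not given here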
[13] = P. aeruginosa biofilm formation inhibitors, primary screen, PAO1 strain, BacTiter-Glo luminescence, LB-PBS (AID 1144); settings: 12 h, higher = more signal
[14] = CREB reporter modulators without forskolin, primary screen, cell-based, PC12, CRE-LacZ reporter, unstimulated (AID 1145); settings: no forskolin, luminescence, 4.5 h, higher = more signal, called active from +8 up or from −8 down
[15] = CREB reporter modulators under forskolin, primary screen, cell-based, PC12, CRE-LacZ reporter, forskolin-stimulated (AID 1146); settings: luminescence, 4.5 h, higher = more signal, called active from +8 up or from −8 down;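 note: PC12 cells with 6xCRE LacZ reporter stimulated by forskolin 10 µM; beta-galactosidase reporter signal reflecting CREB driven transcription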
[16] = target: Streptavidin (Streptomyces avidinii) (UniProt P22629); assay: streptavidin binders on small-molecule microarray, primary screen, artefact control for SMM compound annotation, biophysical, 635/667 nm fluorescence (AID 1147); settings: streptavidin binding, higher = more signal;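 note: signal reflects streptavidin binding to arrayed compounds as a control protein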
Chain of Streptavidin (Streptomyces avidinii) (P22629 whole entry, looked up): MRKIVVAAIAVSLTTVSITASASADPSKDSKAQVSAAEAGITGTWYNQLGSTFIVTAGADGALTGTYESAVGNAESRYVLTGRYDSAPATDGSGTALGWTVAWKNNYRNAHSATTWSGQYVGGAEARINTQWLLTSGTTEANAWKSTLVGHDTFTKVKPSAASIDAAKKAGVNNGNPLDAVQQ

[17] = small-molecule binders of probe aInhba, primary screen, biochemical, small-molecule microarray, 635/667 nm fluorescence (AID 1148); settings: higher = more signal;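 note: score merges 667nm spot fluorescence with signal-to-noise for antibody binding to printed compounds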
[18] = target: Torsin-1A (Homo sapiens) (UniProt O14656); assay: torsin A binders from cell lysate, primary screen, small-molecule microarray, wild-type, 635/667 nm (AID 1149); settings: COS7 hTOR1A-WT lysate, 635 nm fluorescence, higher = more signal
Chain of Torsin-1A (Homo sapiens) (O14656 whole entry, looked up): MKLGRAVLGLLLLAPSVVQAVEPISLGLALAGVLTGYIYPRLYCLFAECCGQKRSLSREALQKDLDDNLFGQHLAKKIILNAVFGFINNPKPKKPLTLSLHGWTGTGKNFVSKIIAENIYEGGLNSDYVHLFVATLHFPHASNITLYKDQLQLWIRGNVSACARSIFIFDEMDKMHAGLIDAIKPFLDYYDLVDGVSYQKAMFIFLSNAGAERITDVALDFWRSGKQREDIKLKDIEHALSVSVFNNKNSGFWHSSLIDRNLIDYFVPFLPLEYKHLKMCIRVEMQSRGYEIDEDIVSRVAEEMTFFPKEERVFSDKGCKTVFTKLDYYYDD

[19] = target: Torsin-1A (Homo sapiens) (UniProt O14656); assay: small-molecule binders of mutant TOR1A in lysate, primary screen, cell lysate, small-molecule microarray, COS7 lysate, 635/667 nm fluorescence (AID 1150); settings: COS7 hTOR1A mutant lysate, 635 nm fluorescence, higher = more signal;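 note: score pools 667 nm emission and signal to noise measuring lysate protein binding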
[20] = test system: Sonic hedgehog protein (Shh); assay: small-molecule binders of Shh protein, primary screen, biochemical, small-molecule microarray, 635/667 nm fluorescence (AID 1151); settings: small-molecule microarray binding, 635 nm fluorescence; higher = more signal;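 note: Shh protein binding to compounds spotted on small-molecule microarray slides; score combines spot fluorescence intensity with signal-to-noise across triplicate slides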

| SMILES | composite z-score [1] | composite z-score [2] | composite z-score [3] | composite z-score [4] | composite z-score [5] | composite z-score [6] | z-score [7] | composite z-score [8] | composite z-score [9] | z-score [10] | composite z-score [11] | z-score [12] | z-score [13] | z-score [14] | z-score [15] | composite z-score [16] | composite z-score [17] | composite z-score [18] | composite z-score [19] | composite z-score [20] |
| --- | --- | --- | --- | --- | --- | --- | --- | --- | --- | --- | --- | --- | --- | --- | --- | --- | --- | --- | --- | --- |
| C=C(COC)/C(=C/C[C@@H](OC(C)=O)c1cccc(OCCO)c1)c1cnc2ccccc2c1 | 0.309 | 0.75 | -0.012 | -0.657 | 1.42 | 1.2 | 0.031 | 1.24 | 1.04 | -1.11 (inactive) | 0.603 | -2.14 (inactive) | 0.0432 (inactive) | 2.53 (inactive) | -0.444 (inactive) | 0.897 | -0.0131 | 0.14 | 0.499 | 1.83 |
| CCCCC=C[C@@H](NC(=O)C(C)(C)C)c1ccccc1 | 1.14 | 1.09 | 0.35 | 0.935 | 0.495 | -0.0812 | -2.82 | 0.302 | 0.814 | 1.76 (inactive) | 0.5 | -2.89 (inactive) | 0.124 (inactive) | -0.185 (inactive) | 1.67 (inactive) | 0.761 | 0.353 | 0.226 | 0.487 | -0.0371 |
| CC1C2C(CCCO)=CC(C3C(=O)N(C(N)=O)C(=O)C23)N1Cc1cccc(OC(F)(F)F)c1 (stereo not given) | 0.632 | 1.11 | 0.314 | 0.646 | 0.0794 | 0.438 | -0.341 | 0.216 | 0.576 | -0.0224 (inactive) | -0.0205 | 0.897 (inactive) | 0.206 (inactive) | -0.233 (inactive) | 0.693 (inactive) | 0.664 | -0.0531 | 0.438 | 0.6 | 0.396 |
| COc1ccc([Si](C)(C)[C@H]2[C@H](CC(=O)N(CCO)Cc3ccccc3)O[C@@]3(C(=O)N(Cc4cccc(N5CCCCC5=O)c4)c4ccccc43)[C@@H]2C)cc1 | 1.13 | 0.694 | 0.18 | 0.267 | 0.724 | 1.23 | -0.153 | 0.931 | 0.311 | -1.55 (inactive) | 0.0763 | -4.74 (inactive) | -0.937 (inactive) | 3.13 (inactive) | -1.32 (inactive) | 0.0037 | -0.0719 | 0.444 | 0.793 | 2.13 |
| CN1C(=O)C2C=CC(C(O)c3cccs3)N(N(c3ccccc3)c3ccccc3)C2C1=O (stereo not given) | 2.34 | 1.08 | 0.663 | 0.954 | 0.569 | -0.469 | 0.7 | 0.169 | 1.06 | -0.697 (inactive) | -0.0276 | 0.114 (inactive) | -0.176 (inactive) | 1.21 (inactive) | -0.324 (inactive) | 0.827 | 0.0422 | 1.75 | 0.0109 | -0.287 |
| Cc1ccc(S[C@]2(C(=O)NC3CC3)CC(=O)N(C3Cc4ccccc4C3)[C@@H]2c2ccc(CO)cc2I)cc1 | 0.447 | 0.275 | -0.3 | 0.484 | 0.0932 | -0.115 | 1.57 | -1.32 | -0.409 | -1.28 (inactive) | -0.547 | -2.23 (inactive) | 0.714 (inactive) | 0.919 (inactive) | 2.86 (inactive) | -0.441 | 0.0051 | 0.909 | 0.701 | 0.209 |
| COC(=O)C1(CC(C)C)C=C2C(=C(C)C(=O)C2C)CN1 (stereo not given) | 2.95 | 0.098 | 0.183 | -0.423 | 0.901 | -0.583 | 1.05 | -0.368 | 0.67 | 1.98 (inactive) | 0.392 | -0.109 (inactive) | 0.142 (inactive) | 0.0041 (inactive) | 2.32 (inactive) | 0.351 | 1.17 | 0.0384 | 0.276 | -0.645 |
| COc1cc2c(cc1OC)CN(C(=O)[C@@H]1[C@H]3C(=O)O[C@H](c4ccccc4)[C@H](c4ccccc4)N3[C@H](c3ccc(O)cc3)[C@@]13C(=O)Nc1ccc(C#CC4=CCCCC4)cc13)CC2 | 1.76 | 1.19 | 0.453 | 0.863 | 1.08 | 0.493 | -0.637 | 1.46 | 1.06 | -1.33 (inactive) | 0.236 | -1.56 (inactive) | -0.376 (inactive) | -0.375 (inactive) | -0.493 (inactive) | 1.03 | 0.271 | 0.335 | 0.794 | 1.07 |
| C=CC[C@]12N=C(c3ccc(OCCCO)cc3)O[C@H]1c1ccccc1N(CCC)C2=O | 2.3 | 0.917 | 0.685 | 0.488 | 1.46 | 1.35 | 0.948 | 0.613 | 0.954 | -3.66 (inactive) | 0.587 | -3.39 (inactive) | 0.552 (inactive) | 0.866 (inactive) | -0.743 (inactive) | -0.256 | 0.562 | 0.234 | 0.397 | 1.61 |
| CCCCCCc1nc(-c2ccc(OC)nc2)c(C)c2c1[Si](C(C)C)(C(C)C)OC2 | 0.975 | -0.461 | 0.0484 | -0.52 | 0.553 | 0.0695 | -0.498 | 0.524 | -0.491 | 0.146 (inactive) | -0.0701 | -2.75 (inactive) | -1.13 (inactive) | 0.106 (inactive) | -0.556 (inactive) | -0.2 | 0.0536 | 0.397 | -0.57 | 0.417 |
